# Reference: PubChem BioAssay (NCATS)
# Results filed as inconclusive are left out. The source made the active and inactive calls. Unless noted, calls come from the whole dose curve.
# Assays:
# [1] = target: Bile acid receptor (Homo sapiens) (UniProt Q96RI1); test: qHTS assay for small molecule agonists of farnesoid X receptor signaling (AID 588527); conditions: HEK293T FXR-UAS-bla, beta-lactamase ratio, 16 h; activation: stronger effect = higher value;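 note: series mostly up to about 77 µM; 0% = vehicle basal and 100% = reference agonist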
# How it was run: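 Read-out: beta-lactamase reporter fluorescence with CCF4 substrate in GeneBLAzer FXR-UAS-bla HEK293T cells, after 16 h compound exposure at 37 C. Response scaled between DMSO basal (0%) and chenodeoxycholic acid at 100 uM (100%).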
# [2] = target: Bile acid receptor (Homo sapiens) (UniProt Q96RI1); test: qHTS assay for small molecule antagonists of farnesoid X receptor signaling (AID 588526); note: % is set by controls: 0 for no effect and ±100 for the full control effect
# How it was run: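 Antagonist mode: titrated compounds tested against chenodeoxycholic acid stimulation (normalized to 50 uM CDCA and DMSO) in GeneBLAzer HEK293T cells for 16 h. Beta-lactamase read by CCF4 fluorescence; IC50 from Hill fits.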
# [3] = target: Peroxisome proliferator-activated receptor delta (Homo sapiens) (UniProt Q03181); test: qHTS assay for small molecule agonists of peroxisome proliferator-activated receptor delta signaling (AID 588534);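 note: 0% = DMSO basal wells and 100% = positive control agonist at 10 µM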
# How it was run: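 Titration series tested in agonist mode on beta-lactamase reporter cells; 18 hrs at 37 C after a 5 hr pre-incubation. Readout: CCF4 fluorescence, 2 hrs RT. Hill equation gives EC50 and maximal response.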
# [4] = qHTS assay for small molecule antagonists of peroxisome proliferator-activated receptor delta signaling (AID 588535; active = well fitted inhibition curve with a large enough effect in the signal ratio, with a control signal flat, not every such curve was filed as active; the % refers to the signal ratio;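 for max response: cells co-treated with a PPAR-delta agonist as stimulator during compound exposure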); conditions: HEK293T PPARd-UAS-bla, beta-lactamase FRET ratio, 18 h; 460 nm channel
# How it was run: (§1)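 Beta-lactamase reporter read-out (405 nm excitation, 460/530 nm emission) after CCF4 loading for 2 hrs at RT. HEK293T PPAR-delta-UAS-bla cells, 2% charcoal/dextran FBS, compounds for 18 hrs at 37 C. Hill fit gave IC50 and efficacy.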
# [5] = target: Vitamin D3 receptor (Homo sapiens) (UniProt P11473); test: qHTS assay for small molecule antagonists of vitamin D receptor signaling (AID 588541);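 note: receptor activated by calcitriol during compound treatment; series mostly up to about 77 µM; % is set by controls: 0 for no effect and ±100 for the full control effect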
# How it was run: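 VDR-UAS-bla HEK293T cells in 2% charcoal-stripped FBS were stimulated with 1-alpha,25-dihydroxyvitamin D3 (3 nM final) plus compound for 16 h at 37 C. The beta-lactamase CCF4 readout was normalized to 50 nM agonist and DMSO, and Hill fits gave IC50.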
# [6] = target: Vitamin D3 receptor (Homo sapiens) (UniProt P11473); test: qHTS assay for small molecule agonists of vitamin D receptor signaling (AID 588543);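 note: 0% = DMSO basal and 100% = reference agonist control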
# How it was run: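 Reporter cells (HEK293T, VDR-UAS-bla) were seeded in medium with 2% charcoal-stripped serum and incubated 5 h, then compounds in concentration series were added for 16 h at 37 °C. Stimulation was scaled between DMSO basal and 50 nM 1α,25-dihydroxyvitamin D3.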
# [7] = qHTS assay for small molecule agonists of retinoid X receptor alpha signaling (AID 588544); conditions: HEK293T RXRa-UAS-bla, beta-lactamase reporter, 18 h; 530 nm emission;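 for activation: 0% = DMSO basal wells and 100% = reference agonist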
# [8] = target: Retinoic acid receptor RXR-alpha (Homo sapiens) (UniProt P19793); test: as above
# [9] = target: Thyroid hormone receptor beta (Homo sapiens) (UniProt P10828); test: qHTS assay for small molecule agonists of thyroid hormone receptor beta signaling (AID 588545)
# How it was run: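 Cells (2500/well) were seeded, incubated 4 hrs at 37 C, dosed with a compound series, incubated 18 hrs, loaded with CCF4 dye for 2 hrs at RT, then read for fluorescence. Data were scaled between DMSO (0%) and 10 nM T3 (100%).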
# [10] = target: Thyroid hormone receptor beta (Homo sapiens) (UniProt P10828); test: qHTS assay for small molecule antagonists of thyroid hormone receptor beta signaling (AID 588547; active = well fitted inhibition curve with a large enough effect in the signal ratio, with a control signal flat, not every such curve was filed as active; the % refers to the signal ratio;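 note: cells stimulated with 0.4 nM T3 agonist during compound exposure; series mostly up to about 77 µM; % is set by controls: 0 for no effect and ±100 for the full control effect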); conditions: TR-UAS-bla HEK293, beta-lactamase ratio, antagonist mode, 18 h
# How it was run: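 TR-UAS-bla GripTite HEK293 cells in 2% charcoal/dextran FBS medium; compounds 0.59 nM to 92 uM with T3 at 0.4nM final, 18 h at 37 C. Beta-lactamase read by CCF4 fluorescence (460/530 nm); Hill fits gave IC50 and efficacy.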
# [11] = qHTS assay for small molecule activators of the p53 signaling pathway (AID 651743; active = well fitted activation curve with a large enough effect in the signal ratio, not every such curve was filed as active; the % refers to the signal ratio; note: series mostly up to about 92 µM; % of control where 0% means no effect); conditions: HCT-116 p53RE-bla, beta-lactamase FRET ratio, 16 h; activation: stronger effect = higher value
# How it was run: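 Reporter: beta-lactamase driven by p53 response elements, stably integrated in HCT-116 cells. Cells seeded at 4,000/well, 5 h preincubation, compound (DMSO) 16 h at 37 C; B/G FRET substrate 2 h RT; fluorescence intensity read.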
# [12] = qHTS assay for small molecule activators of the nuclear factor-kappa B (NF-kB) signaling pathway (AID 651749; active = well fitted activation curve with a large enough effect in the signal ratio; the % refers to the signal ratio; note: series mostly up to about 77 µM; % of control where 0% means no effect); conditions: NF-kB-bla ME-180 cells, beta-lactamase FRET ratio, 16 h; activation: stronger effect = higher value
# How it was run: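 NF-kB-bla ME-180 cells, 2,000/well; 23 nL compound or DMSO pinned; 16 hr, 37C/5% CO2; beta-lactamase FRET read-out.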
# [13] = qHTS assay for environmental chemicals that activate the Aryl hydrocarbon Receptor (AhR) signaling pathway (AID 651777; active = well fitted curve in the direction sought with a large enough effect; an effect the other way counts as inactive or inconclusive; note: % of control where 0% means no effect; nearly all actives have a fitted effect of over 15% in size); conditions: 1A2-DRE human hepatoma cells, luciferase, 24 h; activation: stronger effect = higher value
# How it was run: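 Luminescence read-out: One-Glo added for 30 min at RT after 24 hr compound treatment (37 C, 5% CO2) of human hepatoma cells expressing a DRE/CYP1A2 promoter–luciferase reporter; increased signal indicates AhR activation.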
# [14] = qHTS assay for small molecule agonists of the antioxidant response element (ARE) signaling pathway measured by Nrf2-dependant transcriptional activity (AID 720636; active = well fitted curve in the direction sought with a large enough effect in the repeat runs; an effect the other way counts as inactive or inconclusive;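 note: HepG2 cells with an ARE-driven luciferase reporter; % of control where 0% means no effect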)
# How it was run: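 HepG2 ARE-luc reporter line, 1% dialyzed FBS; 6 hr attachment at 37 C, compound pinned in, 16 hr at 37 C/5% CO2; ONE-Glo, 30 min RT, luminescence read.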
# [15] = qHTS assay for small molecule agonists of the antioxidant response element (ARE) signaling pathway measured by Nrf2-dependant transcriptional activity - cell viability counter screen (AID 720653; active = well fitted curve in the direction sought with a large enough effect in the repeat runs; an effect the other way counts as inactive or inconclusive; note: % is set by controls: 0 for no effect and ±100 for the full control effect); conditions: ARE-bla HepG2 viability, CellTiter-Glo ATP luminescence, 16 h; max response: stronger effect = lower value
# How it was run: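 ARE-bla HepG2 cells treated with compounds for 16 h at 37C; this counter screen measures viability as intracellular ATP by CellTiter-Glo luminescence after 30 min at room temperature.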
# [16] = qHTS assay for cell viability of HEK293 cells (AID 743288; active = well fitted curve in the direction sought with a large enough effect; an effect the other way counts as inactive or inconclusive; note: % is set by controls: 0 for no effect and ±100 for the full control effect; nearly all actives have a fitted effect of over 50% in size); conditions: ATP luminescence (CellTiter-Glo), 18 h; max response: stronger effect = lower value
# How it was run: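 Viable-cell counts were inferred from luciferase-based ATP content in HEK293 cells seeded at 2,000/well, pre-incubated ≥5 h, then dosed with DMSO-solubilised compounds for 18 h at 37 C.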
# [17] = qHTS assay for cell viability of the p53RE-bla HCT-116 cell line (AID 743292; active = well fitted curve in the direction sought with a large enough effect; an effect the other way counts as inactive or inconclusive; note: % is set by controls: 0 for no effect and ±100 for the full control effect; nearly all actives have a fitted effect of over 55% in size)
# How it was run: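 Luminescent ATP quantitation (CellTiter-Glo) served as the viability read-out; reagent was added after 16 h compound exposure at 37 C and read after 30 min at room temperature. Cells: p53RE-bla HCT-116, 4,000 per well.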
# [18] = target: Nuclear receptor subfamily 1 group I member 2 (Rattus norvegicus) (UniProt Q9R1A7); test: qHTS assay for small molecule activators of the rat pregnane X receptor (rPXR) signaling pathway (AID 651751; call rule not given here; note: 0% is about no effect); conditions: rPXR reporter cells, luciferase (One-Glo), 24 h
# [19] = qHTS assay for small molecule activators of the human pregnane X receptor (PXR) signaling pathway (AID 720659; call rule not given here; note: 0% is about no effect)
# [20] = target: Peroxisome proliferator-activated receptor gamma (Homo sapiens) (UniProt P37231); test: qHTS assay for small molecule agonists of peroxisome proliferator-activated receptor gamma signaling (AID 588536; active = well fitted curve in the direction sought with a large enough effect in the signal ratio, with a control signal flat, not every such curve was filed as active; the % refers to the signal ratio;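 note: 0% = DMSO basal wells and 100% = rosiglitazone at 2 µM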)
# How it was run: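 Beta-lactamase reporter read-out: CCF4 fluorescence (ex 405, em 460/530 nm) after 2 h at RT. HEK293 GeneBLAzer cells were treated for 16 h at 37 C. Hill fits gave EC50 and efficacy versus 2 uM rosiglitazone (100%) and DMSO (0%).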
# [21] = target: Peroxisome proliferator-activated receptor gamma (Homo sapiens) (UniProt P37231); test: qHTS assay for small molecule antagonists of peroxisome proliferator-activated receptor gamma signaling (AID 588537; active = well fitted inhibition curve with a large enough effect in the signal ratio, with a control signal flat, not every such curve was filed as active; the % refers to the signal ratio;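 note: reporter cells co-stimulated with 50 nM rosiglitazone agonist during compound treatment; % of control where 0% means no effect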)
# How it was run: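 Read-out: CCF4 fluorescence (ex 405, em 460/530 nm) after 2 h at RT. Cells were HEK293 carrying a UAS-bla reporter and treated 16 h at 37 C with compound plus rosiglitazone (50 nM final). Normalized to rosiglitazone and DMSO.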
# [22] = qHTS assay for small molecule antagonists of retinoid X receptor alpha signaling (AID 588546; active = well fitted inhibition curve with a large enough effect in the signal ratio, with a control signal flat, not every such curve was filed as active; the % refers to the signal ratio); conditions: HEK293T RXRa-UAS-bla, beta-lactamase ratio, antagonist mode; measured here: W530 green channel, cytotoxicity proxy
# How it was run: (§2)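 Beta-lactamase reporter inhibition, read as CCF4 fluorescence ratio (ex 405, em 460/530 nm) after 2 h at RT. HEK293T UAS-bla cells, 2500/well, were stimulated with 9-cis-RA at 500 or 100 nM final alongside test compound for 18 h at 37 C.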
# [23] = target: Retinoic acid receptor RXR-alpha (Homo sapiens) (UniProt P19793); test: as above; conditions: HEK293T RXRa-UAS-bla, beta-lactamase ratio, antagonist mode
# How it was run: as §2
# [24] = qHTS assay for small molecule agonists of the antioxidant response element (ARE) signaling pathway (AID 651741; active = well fitted activation curve with a large enough effect in the signal ratio; the % refers to the signal ratio; note: % of control where 0% means no effect)
# How it was run: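 HepG2 ARE-bla reporter cells, 2,000/well; 5 h settle at 37 C/5% CO2; compound pin transfer (23 nL, DMSO); 16 h at 37 C; LiveBLAzer B/G FRET substrate, 2 h RT; fluorescence intensity read.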
# [25] = target: Peroxisome proliferator-activated receptor alpha (Homo sapiens) (UniProt Q07869); test: qHTS assay for small molecule agonists of the peroxisome proliferator-activated receptor alpha (PPARalpha) signaling pathway (AID 651778; active = well fitted curve in the direction sought with a large enough effect; an effect the other way counts as inactive or inconclusive; note: % of control where 0% means no effect); conditions: PathHunter PPARalpha complementation, chemiluminescence, 6 h; max response: stronger effect = higher value
# How it was run: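 Enzyme-fragment complementation assay in which ligand-bound PPARalpha translocates and forms an active enzyme that generates chemiluminescence. Cells were plated overnight, exposed to compound for 6 hr at 37 C, and then given detection reagent for 60 min at room temperature.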
# [26] = target: Peroxisome proliferator-activated receptor delta (Homo sapiens) (UniProt Q03181); test: qHTS assay for small molecule antagonists of peroxisome proliferator-activated receptor delta signaling (AID 588535);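 for max response: cells co-treated with a PPAR-delta agonist as stimulator during compound exposure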
# How it was run: as §1
# [27] = target: Glucocorticoid receptor (Homo sapiens) (UniProt P04150); test: qHTS assay for small molecule agonists of glucocorticoid receptor signaling (AID 588532; active = well fitted curve in the direction sought with a large enough effect in the signal ratio, with a control signal flat; the % refers to the signal ratio;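 note: 100% = dexamethasone at 0.1 µM and 0% = DMSO only wells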); conditions: HeLa MMTV-bla, beta-lactamase ratio, agonist, 18 h; activation: stronger effect = higher value, percent of dexamethasone control, DMSO zero
# How it was run: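 Cells were plated and rested 3-5 h at 37 C, compounds were added in titration and incubated 18 h, then CCF4 substrate was loaded for 2 h at RT before reading blue/green fluorescence. EC50 came from Hill-equation fitting.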
# [28] = target: Glucocorticoid receptor (Homo sapiens) (UniProt P04150); test: qHTS assay for small molecule antagonists of glucocorticoid receptor signaling (AID 588533; active = well fitted inhibition curve with a large enough effect in the signal ratio, with a control signal flat, not every such curve was filed as active; the % refers to the signal ratio; note: % is set by controls: 0 for no effect and ±100 for the full control effect)
# How it was run: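 Antagonist-mode qHTS: compound titrations added to GRE-bla HeLa cells, then dexamethasone 2 nM final; 18 h, 37 C. CCF4 FRET fluorescence normalized to dexamethasone and DMSO; IC50 from Hill fit.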
# Peroxisome proliferator-activated receptor delta (Homo sapiens), sequence (Q03181 whole entry, looked up): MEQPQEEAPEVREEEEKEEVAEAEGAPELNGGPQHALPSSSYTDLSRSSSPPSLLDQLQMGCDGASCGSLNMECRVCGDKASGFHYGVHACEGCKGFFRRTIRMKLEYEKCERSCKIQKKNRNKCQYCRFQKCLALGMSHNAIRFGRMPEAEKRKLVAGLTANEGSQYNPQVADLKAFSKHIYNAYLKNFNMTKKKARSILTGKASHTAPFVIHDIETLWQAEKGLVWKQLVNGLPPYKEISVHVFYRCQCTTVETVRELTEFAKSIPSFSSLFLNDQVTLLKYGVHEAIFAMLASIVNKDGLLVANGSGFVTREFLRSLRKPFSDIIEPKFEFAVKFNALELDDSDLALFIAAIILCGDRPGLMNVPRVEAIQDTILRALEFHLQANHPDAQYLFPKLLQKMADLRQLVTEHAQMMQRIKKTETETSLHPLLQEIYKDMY
# Thyroid hormone receptor beta (Homo sapiens), sequence (P10828 whole entry, looked up): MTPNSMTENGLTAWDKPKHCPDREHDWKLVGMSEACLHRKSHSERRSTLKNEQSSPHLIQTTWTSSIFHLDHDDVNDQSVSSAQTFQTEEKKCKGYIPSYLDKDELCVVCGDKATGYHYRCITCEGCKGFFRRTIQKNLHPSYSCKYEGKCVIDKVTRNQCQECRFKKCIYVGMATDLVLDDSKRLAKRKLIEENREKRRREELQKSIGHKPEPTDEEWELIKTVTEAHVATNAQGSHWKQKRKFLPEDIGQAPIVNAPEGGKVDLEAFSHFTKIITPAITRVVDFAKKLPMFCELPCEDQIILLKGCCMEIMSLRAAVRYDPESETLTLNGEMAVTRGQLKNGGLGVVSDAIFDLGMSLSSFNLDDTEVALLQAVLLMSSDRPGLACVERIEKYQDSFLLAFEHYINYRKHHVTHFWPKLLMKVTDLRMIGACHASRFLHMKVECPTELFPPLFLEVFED
# Nuclear receptor subfamily 1 group I member 2 (Rattus norvegicus), sequence (Q9R1A7 whole entry, looked up): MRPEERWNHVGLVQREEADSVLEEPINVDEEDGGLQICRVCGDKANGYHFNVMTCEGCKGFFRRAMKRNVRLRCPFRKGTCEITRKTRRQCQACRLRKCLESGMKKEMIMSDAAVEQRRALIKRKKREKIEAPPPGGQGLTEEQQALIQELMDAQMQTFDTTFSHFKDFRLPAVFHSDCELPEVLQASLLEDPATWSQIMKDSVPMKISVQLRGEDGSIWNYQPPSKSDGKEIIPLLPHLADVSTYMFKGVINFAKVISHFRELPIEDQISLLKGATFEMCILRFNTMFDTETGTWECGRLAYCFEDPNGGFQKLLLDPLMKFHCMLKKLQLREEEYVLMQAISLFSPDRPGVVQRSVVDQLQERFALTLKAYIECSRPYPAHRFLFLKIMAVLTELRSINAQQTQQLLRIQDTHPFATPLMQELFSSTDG
# Peroxisome proliferator-activated receptor gamma (Homo sapiens), sequence (P37231 whole entry, looked up): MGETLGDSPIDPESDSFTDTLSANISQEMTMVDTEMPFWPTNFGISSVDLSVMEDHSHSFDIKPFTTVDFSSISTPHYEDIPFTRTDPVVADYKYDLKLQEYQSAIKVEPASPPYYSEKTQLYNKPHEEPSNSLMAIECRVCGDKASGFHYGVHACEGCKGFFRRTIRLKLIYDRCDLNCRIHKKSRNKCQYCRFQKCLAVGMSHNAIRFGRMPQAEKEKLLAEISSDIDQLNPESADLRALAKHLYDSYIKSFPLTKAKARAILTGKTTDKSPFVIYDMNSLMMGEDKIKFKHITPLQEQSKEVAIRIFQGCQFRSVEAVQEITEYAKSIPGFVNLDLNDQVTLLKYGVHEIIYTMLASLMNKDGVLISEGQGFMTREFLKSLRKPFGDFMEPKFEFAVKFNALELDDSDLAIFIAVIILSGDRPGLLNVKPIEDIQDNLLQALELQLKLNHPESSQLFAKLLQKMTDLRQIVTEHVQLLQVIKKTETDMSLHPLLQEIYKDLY
# Retinoic acid receptor RXR-alpha (Homo sapiens), sequence (P19793 whole entry, looked up): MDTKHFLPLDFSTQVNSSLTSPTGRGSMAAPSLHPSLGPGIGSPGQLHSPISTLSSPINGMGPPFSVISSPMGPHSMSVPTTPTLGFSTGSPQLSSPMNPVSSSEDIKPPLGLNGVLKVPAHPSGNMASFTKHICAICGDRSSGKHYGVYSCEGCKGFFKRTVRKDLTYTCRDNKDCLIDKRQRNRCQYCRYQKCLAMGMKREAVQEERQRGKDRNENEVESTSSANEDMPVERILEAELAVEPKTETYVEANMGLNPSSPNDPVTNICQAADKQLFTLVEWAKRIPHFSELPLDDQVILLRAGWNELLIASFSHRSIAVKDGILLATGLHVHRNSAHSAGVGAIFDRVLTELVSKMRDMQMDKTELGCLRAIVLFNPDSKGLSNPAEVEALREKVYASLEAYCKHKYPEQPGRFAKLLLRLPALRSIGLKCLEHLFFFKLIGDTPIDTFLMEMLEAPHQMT
# Vitamin D3 receptor (Homo sapiens), sequence (P11473 whole entry, looked up): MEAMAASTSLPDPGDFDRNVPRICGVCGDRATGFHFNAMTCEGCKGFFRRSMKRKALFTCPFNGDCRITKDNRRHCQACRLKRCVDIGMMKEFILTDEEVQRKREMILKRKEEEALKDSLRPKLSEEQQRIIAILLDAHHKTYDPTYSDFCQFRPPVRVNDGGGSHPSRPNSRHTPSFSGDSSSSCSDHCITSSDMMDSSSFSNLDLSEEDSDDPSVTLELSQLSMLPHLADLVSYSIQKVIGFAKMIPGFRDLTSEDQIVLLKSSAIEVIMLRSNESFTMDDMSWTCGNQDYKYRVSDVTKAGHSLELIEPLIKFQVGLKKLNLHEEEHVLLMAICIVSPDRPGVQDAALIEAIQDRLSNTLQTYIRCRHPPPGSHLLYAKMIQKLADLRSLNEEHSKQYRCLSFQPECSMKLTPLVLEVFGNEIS
# Bile acid receptor (Homo sapiens), sequence (Q96RI1 whole entry, looked up): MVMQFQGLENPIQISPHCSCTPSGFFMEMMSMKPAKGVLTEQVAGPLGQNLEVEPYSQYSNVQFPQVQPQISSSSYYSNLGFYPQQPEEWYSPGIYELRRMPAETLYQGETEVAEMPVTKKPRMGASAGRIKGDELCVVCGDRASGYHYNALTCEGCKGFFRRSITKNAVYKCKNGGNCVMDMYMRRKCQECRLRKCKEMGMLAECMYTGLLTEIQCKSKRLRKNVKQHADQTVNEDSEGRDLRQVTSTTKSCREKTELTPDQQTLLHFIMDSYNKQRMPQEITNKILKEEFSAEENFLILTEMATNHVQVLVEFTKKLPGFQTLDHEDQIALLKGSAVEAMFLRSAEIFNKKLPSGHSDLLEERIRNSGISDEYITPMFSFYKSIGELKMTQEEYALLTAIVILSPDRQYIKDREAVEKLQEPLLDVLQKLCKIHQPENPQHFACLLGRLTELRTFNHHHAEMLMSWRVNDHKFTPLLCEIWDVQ
# Peroxisome proliferator-activated receptor alpha (Homo sapiens), sequence (Q07869 whole entry, looked up, the tested form may be a part): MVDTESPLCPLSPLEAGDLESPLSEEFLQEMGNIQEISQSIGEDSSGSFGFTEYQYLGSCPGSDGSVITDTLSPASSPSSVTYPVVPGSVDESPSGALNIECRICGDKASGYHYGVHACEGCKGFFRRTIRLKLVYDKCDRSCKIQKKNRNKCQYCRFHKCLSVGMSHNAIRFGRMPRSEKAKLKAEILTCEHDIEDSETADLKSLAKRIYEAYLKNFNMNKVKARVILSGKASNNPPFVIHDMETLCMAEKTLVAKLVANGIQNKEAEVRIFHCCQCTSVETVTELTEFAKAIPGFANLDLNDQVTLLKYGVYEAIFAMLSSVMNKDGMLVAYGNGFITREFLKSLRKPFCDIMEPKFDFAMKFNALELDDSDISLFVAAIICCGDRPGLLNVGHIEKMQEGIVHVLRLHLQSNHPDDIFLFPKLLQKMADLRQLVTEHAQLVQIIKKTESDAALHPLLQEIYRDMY
# Glucocorticoid receptor (Homo sapiens), sequence (P04150 whole entry, looked up): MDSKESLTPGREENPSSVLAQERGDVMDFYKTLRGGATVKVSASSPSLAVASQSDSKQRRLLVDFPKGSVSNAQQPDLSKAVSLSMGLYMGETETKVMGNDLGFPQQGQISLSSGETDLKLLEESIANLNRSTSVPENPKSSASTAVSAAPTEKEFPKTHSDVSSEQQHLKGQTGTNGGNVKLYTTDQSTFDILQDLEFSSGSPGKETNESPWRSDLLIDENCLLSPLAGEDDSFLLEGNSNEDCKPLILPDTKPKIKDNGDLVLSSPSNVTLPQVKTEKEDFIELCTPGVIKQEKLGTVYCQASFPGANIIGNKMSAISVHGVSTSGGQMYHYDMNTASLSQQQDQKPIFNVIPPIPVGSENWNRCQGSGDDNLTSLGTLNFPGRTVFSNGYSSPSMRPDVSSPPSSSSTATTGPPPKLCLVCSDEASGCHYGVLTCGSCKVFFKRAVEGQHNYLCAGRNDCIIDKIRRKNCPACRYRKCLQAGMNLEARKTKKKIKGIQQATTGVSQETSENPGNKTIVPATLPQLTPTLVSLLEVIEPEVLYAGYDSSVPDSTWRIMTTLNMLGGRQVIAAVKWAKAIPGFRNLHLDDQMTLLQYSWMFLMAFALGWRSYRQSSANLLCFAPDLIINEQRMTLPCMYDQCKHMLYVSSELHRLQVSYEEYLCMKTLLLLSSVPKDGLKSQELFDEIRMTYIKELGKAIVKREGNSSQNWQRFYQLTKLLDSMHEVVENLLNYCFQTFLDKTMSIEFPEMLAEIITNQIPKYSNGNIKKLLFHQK
smiles,measurement,setting,value
CC(C)c1ccc(C(C)C)cc1,activation,[1],2.92% (inactive)
O=C(O)C1(C(=O)Nc2ccc(Cl)cc2Cl)CC1,activation,[1],-11.8% (inactive)
CCCSP(=O)(OCC)Oc1ccc(Br)cc1Cl (stereo unspecified),Potency,[2],inactive
same,activation,[1],3.54% (inactive)
same,outcome,[3],inactive
same,max response,[4],5.89%
same,Potency,[5],inactive
same,outcome,[6],inactive
same,max response,[7],0.651%
same,Potency,[8],inactive
same,Potency,[9],inactive
same,activity change % (negative = inhibition),[10],3.3% (inactive)
same,activation,[11],3.94% (inactive)
same,activation,[12],0.74% (inactive)
same,activation,[13],3.36% (inactive)
same,Potency,[14],inactive
same,max response,[15],-7.9% (inactive)
same,max response,[16],-22.2% (inactive)
same,Potency,[17],inactive
same,max response,[18],7.3% (inactive)
same,outcome,[19],inactive
Cc1ccc(C(=O)c2ccccc2)cc1,activation,[1],-0.352% (inactive)
CCCCOCC(C)OCC(C)O (stereo unspecified),activation,[1],5.12% (inactive)
Cc1ccn2nc(S(=O)(=O)Nc3c(F)cccc3F)nc2n1,Potency,[2],inactive
same,activation,[1],-2.19% (inactive)
same,outcome,[3],inactive
same,max response,[4],35.3%
same,Potency,[20],inactive
same,Potency,[21],inactive
same,Potency,[5],inactive
same,outcome,[6],inactive
same,max response,[7],-22%
same,Potency,[8],inactive
same,max response,[22],2.3%
same,max response,[23],-2.18% (inactive)
same,Potency,[24],inactive
same,activation,[13],-0.461% (inactive)
same,max response,[25],0.276% (inactive)
same,Potency,[14],inactive
same,max response,[15],14.2% (inactive)
same,max response,[16],-3.63% (inactive)
same,Potency,[17],inactive
same,max response,[18],-3.4% (inactive)
same,outcome,[19],inactive
O=Cc1ccccc1Cl,activation,[1],0.21% (inactive)
COC(=O)c1ccccc1S(=O)(=O)NC(=O)Nc1nc(C)nc(OC)n1,Potency,[2],inactive
same,activation,[1],-2.54% (inactive)
same,outcome,[3],inactive
same,max response,[4],36.9%
same,Potency,[26],inactive
same,Potency,[5],inactive
same,Potency,[9],inactive
same,max response,[22],-10.3%
same,max response,[23],25.6% (inactive)
same,activation,[11],6.08% (inactive)
same,activation,[13],-1.13% (inactive)
same,max response,[25],5.99% (inactive)
same,Potency,[14],inactive
same,max response,[15],13.7% (inactive)
same,max response,[16],9.36% (inactive)
same,max response,[18],-8.23% (inactive)
N#CSCSc1nc2ccccc2s1,activation,[1],15% (inactive)
CC/C=C/C/C=C/C/C=C/CCCCCCCC(=O)OCC,activation,[1],1.74% (inactive)
CN1COCN(Cc2cnc(Cl)s2)/C1=N\[N+](=O)[O-],Potency,[2],inactive
same,activation,[27],-3.49% (inactive)
same,Potency,[28],inactive
same,outcome,[3],inactive
same,max response,[4],-72.6%
same,Potency,[26],inactive
same,Potency,[20],inactive
same,Potency,[21],inactive
same,Potency,[5],inactive
same,outcome,[6],inactive
same,max response,[7],-27.5%
same,Potency,[8],inactive
same,max response,[22],-4.43%
same,max response,[23],2.74% (inactive)
same,activity change % (negative = inhibition),[10],-19.4% (inactive)
same,activation,[11],-3.46% (inactive)
same,activation,[13],-0.335% (inactive)
same,Potency,[14],inactive
same,max response,[15],-21.4% (inactive)
same,max response,[16],-0.262% (inactive)
same,Potency,[17],inactive
same,max response,[18],-0.267% (inactive)
same,outcome,[19],inactive
